# About 79,000 compounds went through this panel and 15% of them were active in at least one assay; those are over-represented in the sample as a whole. Unmarked numbers belong to inactive results. Activity calls are given as the source filed them. Cut-off read from the data, not from the text of the source: active = growth inhibition above about 70%; inactive = the rest.
# Assays:
# [1] = NCI Yeast Anticancer Drug Screen. Data for the rad50 strain (AID 155);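 note: 0% = growth of vehicle-only cultures of the same strain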; conditions: S. cerevisiae rad50 strain growth inhibition; at 50.0 µM; hits give high values
# In short: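 Inhibition values express reduced yeast growth in compound-treated cultures relative to vehicle-treated controls.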
# [2] = NCI Yeast Anticancer Drug Screen. Data for the mec2-1 strain (AID 157); conditions: S. cerevisiae mec2-1 strain, at 50.0 µM, hits give high values
# In short: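 Compounds were applied to mec2-1 yeast cells. Their growth was then compared with that of vehicle-treated cultures to give growth inhibition.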
# [3] = NCI Yeast Anticancer Drug Screen. Data for the sgs1 mgt1 strain (AID 161);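 note: 0% = growth of cultures given vehicle only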; conditions: S. cerevisiae sgs1 mgt1 strain, at 50.0 µM, hits give high values
# In short: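 This yeast growth screen uses a strain with defined DNA-repair lesions; compound-treated growth is compared with vehicle-treated growth.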
# [4] = NCI Yeast Anticancer Drug Screen. Data for the cln2 rad14 strain (AID 165);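 note: 0% = growth equal to vehicle treated cultures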; conditions: S. cerevisiae cln2 rad14 strain, at 50.0 µM, hits give high values
# In short: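 Strain: cln2 rad14 yeast, altered in cell cycle control and DNA damage repair. Read-out: growth inhibition vs vehicle.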
# [5] = NCI Yeast Anticancer Drug Screen. Data for the bub3 strain (AID 167); conditions: S. cerevisiae bub3 mutant strain, at 50.0 µM, hits give high values
# In short: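 Steps: expose the mutant yeast strain to compound; grow alongside vehicle-treated cultures; measure growth; express inhibition against the vehicle cultures.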
# [6] = NCI Yeast Anticancer Drug Screen. Data for the mlh1 rad18 strain (AID 175); conditions: S. cerevisiae mlh1 rad18 strain growth inhibition; at 50.0 µM; hits give high values
# In short: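 A repair-deficient yeast strain is exposed to test compound, and growth is scored relative to vehicle-treated controls.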
Compound,growth inhibition [1],growth inhibition [2],growth inhibition [3],growth inhibition [4],growth inhibition [5],growth inhibition [6]
O=C1c2ccccc2C(=O)C1(Cl)C(Cl)c1ccc([N+](=O)[O-])cc1 (stereo not drawn),99.3% (active),98.9% (active),99.6% (active),99.1% (active),99.3% (active),99.5% (active)
Cc1noc(NS(=O)(=O)c2ccc(NC(=S)/N=C/C(C(=O)c3ccccc3)=C(\O)c3ccccc3)cc2)c1C,10.7%,0.55%,18.7%,-7.4%,-5.15%,13.7%
N#C/C(=C1/Sc2c(nc[nH]c2=O)N1c1ccccc1)c1nc2ccccc2[nH]1,-34.6%,-14.4%,-51.9%,-8.1%,-40%,-41.9%
Cc1cc(S(=O)(=O)Nc2nnc3cc(C(F)(F)F)cc(C)n23)c(S)cc1Cl,-19.6%,-26.8%,-38.1%,-15.8%,-19.9%,-14.2%
Cc1cc(C)n2c(-c3ccccc3)nnc2c1,19.1%,-7.2%,-20.2%,-7.05%,8.05%,-8.85%
N#CC(C#N)=C(O)/C(=C/c1ccccc1[N+](=O)[O-])NC(=O)c1ccccc1,2.75%,-5.6%,-3.65%,23.9%,1.75%,40.4%
CC12CCC(=O)C=C1CCC1C2CCC2(C)C1CCC2(O)C(=O)Cn1c(=O)[nH]cc(F)c1=O (stereo not drawn),-0.8%,-1.2%,5.75%,10.8%,-1.2%,11.4%
Cc1cc(=O)oc2c1ccc1occc(=O)c12,-16.6%,10.4%,-10.3%,4.95%,11.9%,-11%
C#CCN(Cc1ccc2nc(-c3ccccc3)c(N)nc2c1)c1cc(OC)c(OC)c(OC)c1,-0.75%,5.25%,31.8%,16.1%,14.7%,30.1%
C=C1C(=O)OC2C1C(OC(=O)/C(=C/CO)CO)CC1(CO1)C1CC=C(C)C21 (stereo not drawn),32.2%,8.05%,19.8%,-2.15%,-1.95%,9.6%
N/N=C(\NN)c1ccccc1,11.7%,12.2%,-4.2%,-47.5%,0.75%,11.7%
O=[N+]([O-])c1ccc(C[N+]2(CCC[N+]3(Cc4ccc([N+](=O)[O-])cc4)CCCC3)CCCC2)cc1,-1.6%,-18.2%,-2.1%,10.7%,8.75%,2.3%
CCN(CC)CCNc1cc(C)nc(/N=C(\N)Nc2ccc(Cl)cc2)n1,23.9%,1.05%,18.1%,-14.8%,11.6%,30.8%
CC1(C)N(/N=C/c2ccccc2)C(c2ccccc2)C(c2ccccc2)N1/N=C/c1ccccc1 (stereo not drawn),-8.95%,-6.45%,6.25%,-11.3%,2.65%,9.75%
O=C(Nc1ccc(Cl)c(Cl)c1)C(=O)C(C(=O)c1ccccc1-c1ccccc1)C1OC(=O)c2ccccc21 (stereo not drawn),20.2%,-0.45%,5.85%,-50.5%,4.85%,-8.9%
CCOC(=O)C1=C(C(=O)c2ccccc2)C(c2ccc(Cl)cc2Cl)C(C(=O)c2ccccc2)=C(C(=O)OCC)N1,-11.3%,-8.2%,-16.6%,-3.45%,-9%,-1.5%
O=C(Nc1ccc([N+](=O)[O-])cc1)c1ccc(Cl)cc1,-4.7%,7.75%,-1.35%,-50.5%,5.15%,-36.5%
COCCN(C(=O)c1ccccc1)C1CCC2(SCCS2)c2[nH]c3ccccc3c21 (stereo not drawn),16.1%,14.6%,3.75%,-35.2%,-1.75%,41%
CC(=O)Oc1c(C)c2c(O)c3c1C1=C(OCOC1=C(C)C3=O)/C(C)=C\C(C)(O)C(O)C(C)C(O)C1C(=O)OC(C(C)C1O)C(C)(O)/C=C/C=C(C)C(=O)N2 (stereo not drawn),16.2%,3.65%,-10.4%,8.95%,9.7%,5.5%

Compound,growth inhibition [1],growth inhibition [2],growth inhibition [3],growth inhibition [4],growth inhibition [5],growth inhibition [6]
CC(O)CN(CC(C)O)S(=O)(=O)c1ccc(N)cc1 (stereo not drawn),-9.15%,-14.2%,-0.45%,-9.3%,13.8%,-2%
Cc1c([N+](=O)[O-])cc(C(C)C)c(O)c1[N+](=O)[O-],14.8%,25.3%,27.9%,-6%,-9.5%,66.2%
CC(C)CN(CC(C)C)/N=C/c1cc([N+](=O)[O-])ccc1O,-11.7%,9%,-4.9%,-3.65%,-12.9%,-14.8%
Clc1ccc(OCc2nnc3n2N=C(c2ccccc2)CS3)cc1,36.5%,7.1%,15.9%,36.2%,23.5%,15.9%
NC(CCCC(N)P(=O)(O)c1ccccc1)P(=O)(O)c1ccccc1 (stereo not drawn),-37.9%,-40.5%,-63.5%,-9.65%,-45.5%,-46.6%
O=C1CN(C=C2C(=O)NC(=O)NC2=O)C(=S)N1,-53.8%,-23.7%,-43%,-36.7%,-22.3%,-71.2%
O=c1/c(=C\C=C\c2ccccc2)sc2n1CCN=2,-15.7%,-40.6%,-11.3%,-10.8%,-22.2%,-13.5%
CN1N=Nc2ccccc2C1(O)c1ccccc1 (stereo not drawn),8.7%,-3.05%,0.25%,-18.6%,-11.9%,6.9%
CC(C)CCCC(C)C1CCC2C3CC=C4CC(OC(=O)Nc5ccc(S(=O)(=O)N6CCCCC6)cc5)CCC4(C)C3CCC12C (stereo not drawn),2.3%,2.45%,1.65%,-5.8%,-3.75%,6.45%
O=C(Nc1ccc(Cl)cc1)Nc1nnc(-c2cccc(-c3nnc(NC(=O)Nc4ccc(Cl)cc4)o3)c2)o1,39.1%,34.3%,36.4%,21.7%,-3.5%,14%
COc1ccccc1N=Nc1c(O)n(-c2ccccc2C)c(=S)n(-c2ccccc2OC)c1=O,38.4%,-9.7%,19.1%,-12.8%,-3.95%,3.2%
COc1ccc(C2=C(N)c3cc(OC)ccc3C2=O)cc1,41.1%,12.3%,33%,-0.3%,32.1%,-24.8%
C=CCNC(=O)N(CCC)CCCCC(NC(C)=O)C(=O)NCc1ccccc1 (stereo not drawn),11.5%,7.5%,-8.4%,18.6%,8.75%,4.35%
CCOC(=O)N1C=NC23C(c4ccccc4)C(c4ccccc4)C12C(=O)N(C)C(=O)N3C (stereo not drawn),-1.55%,-9.2%,0.7%,-26.8%,-8.35%,-30.9%
CCCn1c(=S)[nH]c2c(=O)n(C)c(=O)n(C)c21,-3.55%,-8.9%,-0.45%,-17.8%,-4.85%,5.65%
CCOC(=O)/C(=C\OC(=O)c1ccccc1)NC(=O)Cc1ccccc1,-1.9%,25.6%,22%,-98.8%,37.2%,23.4%
CC(NC(=O)OCc1ccccc1)NC(=O)C(CC(=O)OC(C)(C)C)NC(=O)OC(C)(C)C (stereo not drawn),-26.6%,-40.5%,-24.9%,-7.3%,-30.8%,-29.3%
c1ccc(-c2cc(CNc3nc4ccccc4s3)on2)cc1,19.9%,10.7%,9.1%,5.45%,-4.55%,9.75%
C=CCOCc1ccc(C(C)(C)CC(C)(C)C)cc1,-5.25%,13.5%,8.6%,-75.5%,16.1%,15.7%
